Measurements as given in PubChem BioAssay AID1159580 (chemical genetic matrix, 2015).
Values joined by “and” are separate entries in the source; they are usually repeats but may differ in a detail not shown here. Equal entries are not always repeated. In all, about 5,500 compounds went through this assay and about 2,000 (36%) were called active. Another 18% or so got no clear call; they are omitted. Rule as the data show it: active = normalized growth mostly below about 0.91 (no sharp cut-off); inconclusive = no clear call, values can overlap the other calls; inactive = mostly above about 0.92. Some of the results follow.

Test: chemical genetic growth profiling, strain panel (AID 1159580);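 also: tested at 20 µM; growth read once vehicle control cultures reached saturation at 30 °C; 1 = growth at the plate median or of vehicle wells; lower values mean less growth of the strain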
Conditions: S. cerevisiae deletion strains, growth OD

Measured: normalized growth

CC12CC3CC(C)(C1)CC(N)(C3)C2
inactive: locus YAL013W, strain DEP1, active compounds read low 1 and 0.983 | locus YAL021C, strain ccr4, active compounds read low 1 | locus YAL026C, strain drs2, active compounds read low 0.99 | locus YAL030W, strain snc1, active compounds read low 0.976 | locus YAL040C, strain CLN3, active compounds read low 1.06 | locus YBL061C, strain skt5, active compounds read low 0.977 | locus YBR009C, strain hhf1, active compounds read low 0.993 | locus YBR021W, strain FUR4, active compounds read low 1.02 | locus YBR023C, strain chs3, active compounds read low 0.985 | locus YBR171W, strain sec66, active compounds read low 0.98 | locus YBR229C, strain ROT2, active compounds read low 0.997 | locus YBR231C, strain swc5, active compounds read low 0.963 | locus YBR279W, strain paf1, active compounds read low 0.981 | locus YCL011C, strain gbp2, active compounds read low 1.01 | locus YCL016C, strain dcc1, active compounds read low 1.01 | locus YCL029C, strain bik1, active compounds read low 1.02 | locus YCL061C, strain MRC1 (second series), active compounds read low 0.994 | locus YCL061C, strain MRC1, active compounds read low 0.989 | locus YCL069W, strain vba3, active compounds read low 0.992 | locus YCR088W, strain abp1, active compounds read low 0.982 | locus YDL005C, strain med2, active compounds read low 0.988 | locus YDL035C, strain GPR1, active compounds read low 0.999 | locus YDL040C, strain nat1, active compounds read low 0.986 | locus YDL074C, strain BRE1, active compounds read low 1.03 | locus YDL101C, strain DUN1, active compounds read low 1.02 | locus YDL134C, strain PPH21, active compounds read low 1 | locus YDL185W, strain tfp1, active compounds read low 1.01 | locus YDL192W, strain arf1, active compounds read low 1.01 | locus YDR001C, strain nth1, active compounds read low 0.999 | locus YDR069C, strain doa4, active compounds read low 0.983 | locus YDR101C, strain arx1, active compounds read low 1.01 | locus YDR137W, strain rgp1, active compounds read low 1.01 | locus YDR150W, strain NUM1, active compounds read low 0.996 and 1 | locus YDR159W, strain sac3, active compounds read low 0.962 | locus YDR162C, strain NBP2, active compounds read low 1.01 | locus YDR195W, strain ref2 0.94 | locus YDR297W, strain sur2, active compounds read low 0.988 | locus YDR318W, strain mcm21, active compounds read low 1.02 | locus YDR334W, strain swr1, active compounds read low 1.01 | locus YDR335W, strain msn5, active compounds read low 0.986 | locus YDR363W, strain ESC2, active compounds read low 0.959 | locus YDR388W, active compounds read low 1.01 | locus YDR392W, strain spt3, active compounds read low 0.993 | locus YDR502C, strain sam2, active compounds read low 1.01 | locus YEL003W, strain gim4, active compounds read low 0.986 | locus YEL037C, strain rad23, active compounds read low 0.981 | locus YEL061C, strain CIN8 (second series), active compounds read low 0.971 | locus YEL061C, strain CIN8, active compounds read low 1 | locus YER002W, strain NOP16, active compounds read low 1.02 | locus YER015W, strain faa2, active compounds read low 0.998 | locus YER016W, strain bim1, active compounds read low 0.979 | locus YER110C, active compounds read low 1 | locus YER111C, strain swi4, active compounds read low 0.983 | locus YER155C, strain BEM2 (second series), active compounds read low 0.989 | locus YER155C, strain BEM2, active compounds read low 1.01 | locus YER167W, strain BCK2, active compounds read low 1.01 | locus YFR010W, strain ubp6, active compounds read low 0.988 | locus YGL078C, strain dbp3, active compounds read low 0.999 | locus YGL086W, strain mad1, active compounds read low 0.988 | locus YGL167C, strain pmr1, active compounds read low 1.01 | locus YGL173C, strain kem1, active compounds read low 0.957 | locus YGL227W, strain vid30, active compounds read low 0.994 | locus YGL240W, strain doc1, active compounds read low 0.966 | locus YGL248W, strain PDE1, active compounds read low 0.999 | locus YGL253W, strain hxk2, active compounds read low 0.977 | locus YGR078C, strain PAC10, active compounds read low 1.02 and 0.97 | locus YGR135W, strain pre9, active compounds read low 1.01 | locus YGR229C, strain SMI1, active compounds read low 1.02 | locus YGR252W, strain gcn5, active compounds read low 0.968 | locus YHR013C, strain ard1, active compounds read low 0.983 | locus YHR027C, strain rpn1, active compounds read low 0.995 | locus YHR030C, strain SLT2, active compounds read low 1.01 and 0.993 | locus YHR079C, strain IRE1 (second series), active compounds read low 1.01 | locus YHR079C, strain IRE1, active compounds read low 0.965 | locus YHR094C, strain hxt1, active compounds read low 1.01 | locus YHR129C, strain ARP1, active compounds read low 1.02 | locus YHR142W, strain chs7, active compounds read low 0.963 | locus YHR200W, strain rpn10, active compounds read low 1 | locus YIL066C, strain RNR3, active compounds read low 1.01 | locus YIL073C, strain SPO22, active compounds read low 1.09 | locus YIL125W, strain kgd1, active compounds read low 1 | locus YIR030C, strain dcg1, active compounds read low 1.01 | locus YJL092W, strain hpr5, active compounds read low 0.983 | locus YJL095W, strain BCK1 (second series), active compounds read low 0.985 | locus YJL095W, strain BCK1, active compounds read low 1.04 and 1 | locus YJL115W, strain asf1, active compounds read low 0.976 | locus YJL129C, strain trk1, active compounds read low 0.958 | locus YJL134W, strain LCB3, active compounds read low 0.999 | locus YJL154C, strain vps35, active compounds read low 0.972 | locus YJL164C, strain tpk1, active compounds read low 1.01 | locus YJL166W, strain qcr8, active compounds read low 0.984 | locus YJL168C, strain set2, active compounds read low 1 | locus YJL187C, strain SWE1 (second series), active compounds read low 1.02 | locus YJL187C, strain SWE1, active compounds read low 0.992 | locus YJR043C, strain POL32, active compounds read low 1.01 | locus YJR066W, strain TOR1, active compounds read low 0.923
